Tb PFK inh = qHTS Assay to Find Inhibitors of T. brucei phosphofructokinase | 330,000 compounds, 0.17% hits | T. brucei PFK, ADP-Glo luminescence | Potency, µM (series often up to 57.5 µM), for inactives: top-dose activity, negative = inhibition, actives largely listed as inhibitors | ATP-dependent 6-phosphofructokinase (Trypanosoma brucei brucei), O15648 | AID 485367, 2010;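 further: 0% = uninhibited 1x PFK enzyme wells and -100% = no-enzyme wells; nearly all actives have a fitted effect of over 60% in size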
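PFK 1.25 nM, F6P 0.5 mM, ATP 0.1 mM, 0.1 M TEA pH 8.0, 5 mM MgCl2, 0.01% Tween20, 0.1% BSA; 45 min RT. ADP-Glo readout. qHTS titration up to 57 uM; curves fitted, compounds curve-classed.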
BRCA1 expr act = qHTS Assay to Identify Small Molecule Activators of BRCA1 Expression; MCF7-BRCA1-FFLuc reporter, luminescence, 48 h; response scale: scaled: vehicle 0%, 10 µM genistein 100%; 380,000 compounds, 1.1% hits; Potency, µM (highest dose often 46.1 µM), inactives show at the highest dose activation, hits mostly activators; AID 624202, 2012; further: nearly all actives have a fitted effect of over 80% in size
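MCF7-BRCA1-FFLuc, 2000 cells/well; 2 h attach, 37 °C/5% CO2; compound 48 h; luciferase substrate 15 min; luminescence end-point. Norm. to genistein 10 microM max activation and DMSO; concentration-response curves fitted.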
PLK1 PBD block = qHTS for Inhibitors of PLK1-PDB (polo-like kinase 1 - polo-box domain): Primary Screen; Potency, µM, without a hit: max response, negative = inhibition, most hits filed as inhibitors; Plk1 PBD binding of FITC phosphopeptide, fluorescence polarization; 360,000 compounds, 2.8% hits; further: series mostly up to about 57 µM; on the % scale 0 is the no-effect control and ±100 the full control effect; nearly all actives have a fitted effect of over 65% in size
VDR inhibitor = Inhibitors of the vitamin D receptor (VDR): qHTS | VDR-SRC2-3 peptide fluorescence polarization, 2 h | 400,000 compounds, 0.93% hits | Potency, µM, for the others: max response, negative = inhibition, actives largely listed as inhibitors; further: on the % scale 0 is the no-effect control and ±100 the full control effect
Target sequence (P11473 whole entry, looked up): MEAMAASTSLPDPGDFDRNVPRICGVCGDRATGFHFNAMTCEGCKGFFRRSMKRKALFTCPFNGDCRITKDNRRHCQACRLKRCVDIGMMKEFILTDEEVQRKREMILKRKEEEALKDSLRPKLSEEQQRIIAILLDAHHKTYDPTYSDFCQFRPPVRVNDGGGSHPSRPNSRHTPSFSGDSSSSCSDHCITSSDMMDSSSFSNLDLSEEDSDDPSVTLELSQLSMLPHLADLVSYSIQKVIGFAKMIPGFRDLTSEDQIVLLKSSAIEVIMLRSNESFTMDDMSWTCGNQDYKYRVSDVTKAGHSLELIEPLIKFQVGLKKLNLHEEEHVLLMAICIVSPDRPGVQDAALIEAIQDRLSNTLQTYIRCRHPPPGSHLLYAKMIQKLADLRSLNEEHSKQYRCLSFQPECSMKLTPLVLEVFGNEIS
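Reagent solutions, kept cold and dark, are dispensed first; compounds are then pinned in at 23 nl, plates briefly spun, and incubated 2 h at ambient temperature. Inhibition of VDR–SRC2-3 peptide binding is read by fluorescence polarization.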
An asterisk follows results filed as active; ! = not active in a repeat. Only some compounds are listed: those with a hit (about 3.9% of all), similar ones and a draw of the others. The call rests on the fitted dose curve; in most records, active means well fitted curve in the direction sought with a large enough effect; inconclusive means small, poorly fitted or top-dose-only effect, or another doubt; inactive means no such curve, though single readings can be large; an effect the other way counts as inactive or inconclusive. Potency means the concentration at half of the fitted maximal effect.

COc1cc(/C=C/[N+](=O)[O-])ccc1OCc1cccc(C(=O)O)c1 was read as Tb PFK inh inconclusive, BRCA1 expr act -86.5%, PLK1 PBD block 5.97µM* and VDR inhibitor 20µM*.
Screening O=C1C=CC2=C3c4cc(O)c(O)cc4C[C@]3(O)COC2=C1 returned VDR inhibitor 11.2µM*.
For COc1ccccc1Nc1nc2c(s1)CCC2 the results were Tb PFK inh 1.2%, BRCA1 expr act 15.1%, PLK1 PBD block 26.7µM* and VDR inhibitor -18.5%.
`Cc1occc1C(=O)N/N=C/C=C/c1ccccc1` gave Tb PFK inh -3.2%, BRCA1 expr act 10µM*, PLK1 PBD block -24.1% and VDR inhibitor 3.8%.
`O=C(CCS(=O)(=O)c1cc2c3c(c1)CCN3C(=O)CC2)Nc1cccc(Br)c1` gave BRCA1 expr act 2.6% and VDR inhibitor 12.5%.
CN1C[C@@H](CO)O[C@@H](n2cnc3c(N4CCOCC4)ncnc32)C1 was read as BRCA1 expr act 6.3% and PLK1 PBD block -13.3%.
`CCCN1CNc2c(c(=O)[nH]c(=S)n2CCCc2ccccc2)C1` gave BRCA1 expr act 30.7% and VDR inhibitor inconclusive.
`COc1cc(C(=O)N/N=c2/sc3ccccc3n2C)cc(OC)c1OC` gave Tb PFK inh 3.8%, BRCA1 expr act -23.7%, PLK1 PBD block -6.4% and VDR inhibitor 8.9%.
`COc1cccc(CNC(=O)C2CCN(S(=O)(=O)c3c(C)nn(C)c3C)CC2)c1` gave Tb PFK inh 4.2%, BRCA1 expr act -3.0%, PLK1 PBD block 26.7µM* and VDR inhibitor -18.4%.
Screening Cc1ccc(CSCC(=O)N2CCOCC2)cc1 returned Tb PFK inh -1.3%, BRCA1 expr act 58.4%, PLK1 PBD block 2.99µM* and VDR inhibitor -18.8%.
COc1ccc(NC(=O)c2cc(-c3ccccc3F)no2)cc1 was read as VDR inhibitor 11.1%.
Screening CC(C)(C)c1cc(-c2n[nH]c(=S)n2-c2ccc(Cl)cc2)n[nH]1 returned Tb PFK inh 3.1%, BRCA1 expr act -25.8%, PLK1 PBD block 29.9µM* and VDR inhibitor inconclusive.
`CCNc1oc(COc2cccc(C)c2)nc1C#N` gave Tb PFK inh -6.7%, BRCA1 expr act 11.2µM*, PLK1 PBD block 3.0% and VDR inhibitor -0.5%.
For O=C(c1nc2ccccc2[nH]1)c1ccccc1[N+](=O)[O-] the results were Tb PFK inh 2.0%, BRCA1 expr act 11.2µM*, PLK1 PBD block -12.7% and VDR inhibitor -14.0%.
Screening O=c1[nH]c2ccccc2nc1/C=C(\O)c1cccs1 returned Tb PFK inh -1.1%, BRCA1 expr act 66.2%, PLK1 PBD block inconclusive and VDR inhibitor -13.9%.
Cc1ccccc1CNC(=O)c1ccc(CN2CC(=O)N3CCCCC3C2=O)cc1 (centres undefined) was read as VDR inhibitor -6.8%.
Cc1cc(C)nc(SCC(=O)NN=C2CCCC2)n1 was read as Tb PFK inh 0.0%, BRCA1 expr act -23.0%, PLK1 PBD block 6.7µM* and VDR inhibitor inconclusive.
Cc1ccc(CCNC(=O)c2ccc(Cn3c(=O)c4cccn4c4cccnc43)cc2)cc1 was read as VDR inhibitor 9.0%.
Screening CCc1ccc2oc(C(=O)N(Cc3cccc(Cl)c3)Cc3ccco3)c(C)c2c1 returned BRCA1 expr act 7.0% and VDR inhibitor 0.1%.
Screening COc1ccc(-c2noc(CSc3nnc(-c4ccncc4)n3-c3cccc(C)c3)n2)cc1OC returned BRCA1 expr act -23.8% and VDR inhibitor 11.7%.
Screening CN1CCN(c2ccccc2NC(=O)c2ccc(-c3ccccc3[N+](=O)[O-])o2)CC1 returned Tb PFK inh -1.0%, BRCA1 expr act -74.8%, PLK1 PBD block -13.6% and VDR inhibitor -8.0%.
`Cc1cc(C)nc(SCC(=O)NC2=NN=C(c3ccc(Br)cc3)CS2)n1` gave Tb PFK inh 2.5%, BRCA1 expr act -74.3%, PLK1 PBD block -17.7% and VDR inhibitor 44.7µM*.
C/C(=N\NC(=O)c1nn(C)c(C)c1Br)c1ccc(NC(=O)C2CCCC2)cc1 was read as Tb PFK inh 1.7%, BRCA1 expr act 5.01µM*, PLK1 PBD block -0.9% and VDR inhibitor -7.6%.
For CNCCCOc1ccc2c(c1)CCC2 the results were Tb PFK inh -5.6%, BRCA1 expr act 11.2µM*, PLK1 PBD block -9.3% and VDR inhibitor -3.5%.
N#Cc1c(-c2ccccc2)cc(-c2ccccc2)[nH]c1=O was read as Tb PFK inh -15.6%, BRCA1 expr act -31.1%, PLK1 PBD block -5.5% and VDR inhibitor -5.8%.
N#CC1=C2SCN(Cc3ccco3)CN2C(=O)CC1c1c(F)cccc1Cl (centres undefined) was read as Tb PFK inh 3.7%, BRCA1 expr act -24.8%, PLK1 PBD block 26.7µM* and VDR inhibitor inconclusive.
For CSc1nc2c(=S)[nH]c(=S)[nH]c2s1 the results were BRCA1 expr act 6.1% and PLK1 PBD block 21.2µM*.
`Cc1cc(C)c(NC(=O)CSc2nc3ccccc3c3nc(-c4ccccc4)nn23)c(C)c1` gave VDR inhibitor 13.0%.
Screening CC1=C(C(=O)Nc2cccc(C(F)(F)F)c2)C2(CCN(C(C)C)CC2)OC1=O returned BRCA1 expr act 4.1% and VDR inhibitor 8.1%.
`O=S(=O)(NCCSc1nc2ccccc2o1)c1ccccc1` gave Tb PFK inh 2.9%, BRCA1 expr act 4.3%, PLK1 PBD block 8.44µM* and VDR inhibitor -18.3%.
`Cc1cccc(S(=O)(=O)C(C#N)c2nc3ccccc3nc2N2CCCC2)c1` (centres undefined) gave Tb PFK inh 0.3%, BRCA1 expr act -9.6%, PLK1 PBD block 29.9µM*! and VDR inhibitor 3.6%.
Screening COc1ccccc1N(Cc1cc(=O)[nH]c2ccccc12)C(=O)c1cccc([N+](=O)[O-])c1 returned Tb PFK inh -8.3%, BRCA1 expr act 2.8%, PLK1 PBD block 29.9µM* and VDR inhibitor inconclusive.
`COc1ccc(NC(C)=O)cc1NC(=O)CSc1nc2ncccc2[nH]1` gave Tb PFK inh 0.9%, BRCA1 expr act 17.4%, PLK1 PBD block 2.99µM* and VDR inhibitor -24.0%.

Compound activity as filed in PubChem.
